Holding throughout (assay): NCI-60 one-dose screen, 48 h (100 = growth as untreated, 0 = no growth, -100 = all killed)
Holding throughout (conditions): 10 µM unless noted

The test system of experiment [1] is SR leukemia.
Experiment [2] deals with OVCAR-8 ovarian.
Experiment [3] deals with OVCAR-5 ovarian.
Experiment [4] relates to OVCAR-4 ovarian.
Experiment [5] relates to SK-OV-3 ovarian.
For experiment [6], the system named is IGROV1 ovarian.
For experiment [7], the system named is OVCAR-3 ovarian.
Experiment [8] deals with HS 578T breast.
In experiment [9] the test system is NCI/ADR-RES ovarian.
In experiment [10] the test system is T-47D breast.
The subject of experiment [11] is BT-549 breast.
The test system of experiment [12] is MDA-MB-435 melanoma.
The test system of experiment [13] is SW-620 colon.
Experiment [14] has as its system MCF7 breast.
Experiment [15] deals with HCT-116 colon.
For experiment [16], the system named is HCC-2998 colon.
Experiment [17] has as its system KM12 colon.
For experiment [18], the system named is RPMI-8226 leukemia.

Consider 9 molecules from PubChem BioAssay (NCI).

The structures appear in SMILES notation. This is part of a sample that, as a whole, favours compounds with a hit. Of some 83,000 tested, about 20% had one in any assay.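 The endpoint reported here, percent growth, reads 100 for growth as untreated, 0 for no net growth and -100 for all cells dead.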 Values without a mark were called inactive. Activity calls are given as the source filed them. How the source made its calls: active means growth percent below 10; inactive means the rest.

Turning to `CCCCOc1nc2ccc(Cl)cc2cc1/C=C/C(=O)/C=C1/CC(c2cc3cc(Cl)ccc3nc2OCCCC)Nc2ccccc2N1` (stereo not drawn), the growth in experiment [1] was 91.2%; in [2], 101%; in experiment [3], 93.8%; in experiment [4] it was 101%; in experiment [5] it was 86.1%; in [6] it was 67.2%. Further, the growth in [7] is 102%; in experiment [8] it was 91.1%; in experiment [9], 98.3%; in [10], 83.5%; in [11] it was 96.6%; in [12], 104%. In addition, the growth in [13] is 98.7%; in experiment [14], 74.2%; in [15], 97.6%; in [16] it was 91.5%; in [17], 101%.
For the molecule `CCOC(=O)N1CCc2c(sc3c2C(=O)N[C@H](c2ccc(OC)cc2)N3)C1`, the growth in experiment [1] is 87.7%; in experiment [2], 89.2%; in experiment [3], 108%; in experiment [4], 102%; in experiment [5] it was 65.4%; in [6], 107%. Besides, the growth is 102% in experiment [7]; 98.7% in [8]; 102% in [9]; 79% in experiment [10]; 108% in [11]; 98.7% in experiment [12]. For the same molecule, the growth in experiment [13] is 99.6%; in experiment [14] it was 97.7%; in experiment [15], 93.3%; in experiment [16], 104%.
For the molecule `Clc1ccc(/C=C/c2nc(Nc3ccc(Cl)cc3)c3ccccc3n2)cc1`, the growth in [1] is 104%; in experiment [2], 102%; in experiment [3], 106%; in [4] it was 112%; in experiment [5], 96.6%; in experiment [6], 78.2%. The growth in experiment [7] is 106%; in experiment [8], 103%; in [9], 103%; in experiment [10], 91.2%; in [11] it was 107%; in [12] it was 109%. The growth in experiment [13] was 103%; in [14], 80.9%; in experiment [15], 99.1%; in experiment [16], 106%; in experiment [17], 109%.
On to `CC(=[N-])N1CCC[C@@H](Nc2c3ccccc3nc3ccccc23)C1.[Cl][Pt].[NH-]CCC[NH-]`, for which the growth is 17.1% in [1]; 30.1% in experiment [18]; 39% in experiment [3]; 20.4% in experiment [4]; 17.2% in experiment [6]; 3.95% (active) in experiment [7]. Further, the growth in experiment [9] is 85%; in experiment [10], 14.8%; in [11], 79%; in [12], 81.9%; in experiment [13], 20.5%; in experiment [14], 10.6%. Also, the growth was 14.9% in experiment [15], 49.7% in [16] and 49% in experiment [17].
For the molecule `O[C@H]1CO[C@H]2[C@@H]1OC[C@@H]2Oc1ccc(Nc2ccnc(Nc3ccc(O[C@H]4CO[C@H]5[C@@H]4OC[C@@H]5O)c(Cl)c3)n2)cc1Cl`, the growth in experiment [1] is 12.2%; in experiment [2], 7.77% (active); in experiment [3], 27.6%; in experiment [4], 19.8%; in experiment [5] it was 19.1%; in [6], -2.78% (active). In addition, the growth in [7] was 13.6%; in experiment [8], -2.86% (active); in [9] it was 74.1%; in experiment [10], 2.36% (active); in [11], 22.1%; in [12], 22.7%. The growth in experiment [13] is 19.5%; in experiment [14], 14.6%; in experiment [15], 9.14% (active); in experiment [16], 17.1%; in [17] it was 6.62% (active).
As to `Cn1ccnc1C(=O)/C=C/c1ccc(C(=O)Nc2ccc(S(F)(F)(F)(F)F)cc2)cc1`, the growth in experiment [1] is 1.8% (active); in experiment [2] it was 9.86% (active); in experiment [3], 10.2%; in experiment [4], 33.5%; in [5], 61.2%; in experiment [6], 22.3%. Moreover, the growth was 2.9% (active) in experiment [7]; 23.5% in experiment [8]; 5.47% (active) in [9]; 27.8% in [10]; 39.6% in experiment [11]; 39.2% in experiment [12]. In addition, the growth in experiment [13] is 12.5%; in [14] it was 12.5%; in experiment [15], 3.62% (active); in experiment [16], 5.66% (active); in [17] it was 16.6%.
As for `Cc1cc(=O)[nH]c(N/N=C/c2cc(Br)ccc2O)n1`, the growth is 28.4% in experiment [1]; 31.2% in experiment [18]; 39.1% in experiment [3]; 7.34% (active) in [4]; 19.1% in experiment [5]; -0.435% (active) in experiment [6]. In addition, the growth in [7] was 6.58% (active); in experiment [9], 10.2%; in experiment [10] it was 25%; in [11], 17.2%; in experiment [12] it was 47.3%; in experiment [14], 1.32% (active). Also, the figures for the growth in experiment [15], in experiment [16] and in [17] were 5.04% (active), 32.5% and 34.6%, respectively.
For `Nc1ccc(-c2cc3c(Nc4ccc(OCc5cccc(F)c5)c(Cl)c4)ncnc3s2)cc1`, the growth in experiment [1] was 14.5%; in [2], 63.1%; in experiment [3], 77.9%; in [4], 54.8%; in [5], -2.32% (active); in experiment [6], 38.2%. Besides, the growth is 46.6% in experiment [7]; 77% in experiment [8]; 50.4% in experiment [9]; 15.4% in experiment [10]; 61.2% in experiment [11]; 43.8% in experiment [12]. For the same molecule, the growth in experiment [13] was 74.1%; in experiment [14], 26.2%; in experiment [15] it was 50.7%; in experiment [16], 38.6%; in experiment [17] it was 24%.
On to `CCOC(=O)c1sc(-c2ccc(OS(=O)(=O)c3ccc(C(C)(C)C)cc3)c(C=O)c2)nc1C`, for which the growth in experiment [1] is 14.5%; in experiment [2], 38.2%; in experiment [3], 64.3%; in [4], 39.2%; in [5] it was 85.5%; in experiment [6], 32%. The growth was 30% in experiment [7]; 52.9% in experiment [8]; 32.4% in experiment [9]; 31.2% in experiment [10]; 53.6% in experiment [11]; 57.2% in experiment [12]. In addition, the growth was 19.9% in experiment [13]; 33.9% in experiment [14]; 15.2% in experiment [15]; 52.4% in experiment [16]; 17.9% in [17].
